In PubChem BioAssay (Tox21):
Calls of active or inactive are those of the source. Unless noted, calls come from the whole dose curve; as a rule, active = well fitted curve in the direction sought with a large enough effect in the repeat runs; inconclusive = weak or mixed curves; inactive = no such curve, though single readings can be large; an effect the other way counts as inactive or inconclusive.

Assays:
[1] = qHTS assay to identify small molecule antagonists of the glucocorticoid receptor (GR) signaling pathway - cell viability counter screen (AID 720693); note: nearly all actives have a fitted effect of over 55% in size
[2] = qHTS assay for identifying genotoxic compounds that show differential cytotoxicity against isogenic chicken DT40 cell lines with known DNA damage response pathways - wild type cell line (AID 743012); note: nearly all actives have a fitted effect of over 60% in size; note: potency is the fitted concentration of half-maximal effect
In short: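 First, wild type DT40 cells were plated at 300 per well and equilibrated about 0.5 h at 37 C/5% CO2. Next, compounds in DMSO were added and exposure lasted 40 h. Finally, CellTiter-Glo was added for 30 min at room temperature and luminescence recorded.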

[3] = qHTS assay to identify small molecule antagonists of the androgen receptor (AR) signaling pathway - cell viability counter screen (AID 743033; note: nearly all actives have a fitted effect of over 45% in size; note: potency is the fitted concentration of half-maximal effect)
[4] = qHTS assay to identify small molecule antagonists of the androgen receptor (AR) signaling pathway using the MDA cell line - cell viability counter screen (AID 743041; note: nearly all actives have a fitted effect of over 45% in size; note: potency is the fitted concentration of half-maximal effect)
In short: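 MDA-kb2 AR-luc cells (MMTV-luciferase, AR/GR responsive) treated with compounds plus R1881 agonist for 16 h at 37C. CellTiter-Fluor added at 15.5 h; fluorescence read after 30 min in the same wells.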

[5] = qHTS assay to identify small molecule antagonists of the thyroid receptor (TR) signaling pathway - cell viability counter screen (AID 743064); note: nearly all actives have a fitted effect of over 50% in size; note: potency is the fitted concentration of half-maximal effect
In short: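 In rat pituitary GH3.TRE-Luc reporter cells co-exposed to compound and 1 nM T3 for 23.5 h, cytotoxicity was assessed with CellTiter-Fluor in the same wells, read by fluorescence.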

[6] = qHTS assay to identify small molecule antagonists of the thyroid receptor (TR) signaling pathway (AID 743065); note: nearly all actives have a fitted effect of over 55% in size; note: potency is the fitted concentration of half-maximal effect
In short: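 GH3.TRE-Luc rat pituitary cells (two TREs driving luciferase) were dosed with compound, then stimulated with 1 nM T3 (final) for 23.5 h at 37 C. ONE-Glo luminescence was the read-out, with CellTiter-Fluor fluorescence as the cytotoxicity counter-screen.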

[7] = test system: thyroid hormone receptor (rat, GH3 cells); assay: qHTS assay to identify small molecule agonists of the thyroid receptor (TR) signaling pathway (AID 743066; calls by dose curve)
[8] = target: Estrogen receptor (Homo sapiens) (UniProt P03372); assay: qHTS assay to identify small molecule antagonists of the estrogen receptor alpha (ER-alpha) signaling pathway (AID 743069; active = well fitted curve in the direction sought with a large enough effect in the signal ratio in the repeat runs, not every such curve was filed as active; inconclusive = weak or mixed curves, or effect the other way; inactive = no such curve, though single readings can be large or run the other way; the % refers to the signal ratio; note: potency is the fitted concentration of half-maximal effect)
In short: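 HEK293 ER-alpha-UAS-bla GripTite cells, held overnight in 2% charcoal-stripped FBS, 5,000 cells/well, preincubated 4 h, then compound plus 17beta-estradiol for 18 h at 37C. Beta-lactamase read by LiveBLAzer B/G FRET substrate, 2 h at room temperature.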

[9] = qHTS assay to identify small molecule antagonists of the estrogen receptor alpha (ER-alpha) signaling pathway - cell viability counter screen (AID 743074; calls by dose curve;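 note: HEK293 cells carrying ER-alpha-UAS-bla reporter stimulated with 17beta-estradiol; nearly all actives have a fitted effect of over 45% in size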)
[10] = target: Estrogen receptor (Homo sapiens) (UniProt P03372); assay: qHTS assay to identify small molecule agonists of the estrogen receptor alpha (ER-alpha) signaling pathway (AID 743075; calls by dose curve)
[11] = target: Estrogen receptor (Homo sapiens) (UniProt P03372); assay: qHTS assay to identify small molecule agonists of the estrogen receptor alpha (ER-alpha) signaling pathway using the BG1 cell line (AID 743079); settings: BG1Luc4E2 cells, ERE-luciferase agonist, 22 h; activation: at 70.3 µM (top of the series); note: nearly all actives have a fitted effect of over 20% in size; note: potency is the fitted concentration of half-maximal effect
[12] = qHTS assay to identify small molecule antagonists of the estrogen receptor alpha (ER-alpha) signaling pathway using the BG1 cell line (AID 743080; calls by dose curve;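 note: BG1 cells stimulated with 17beta-estradiol alongside compound; nearly all actives have a fitted effect of over 25% in size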; note: potency is the fitted concentration of half-maximal effect)
In short: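 Seeding, 24 h rest, compound transfer from DMSO, 17beta-estradiol addition, 21.5 h incubation, CellTiter-Fluor (30 min, 37 C), then ONE-Glo (30 min, room temperature): this sequence was run on BG1-Luc-4E2 reporter cells.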

[13] = qHTS assay to identify small molecule antagonists of the estrogen receptor alpha (ER-alpha) signaling pathway using the BG1 cell line - cell viability counter screen (AID 743081);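 note: compound given together with 17beta-estradiol as the ER stimulus; nearly all actives have a fitted effect of over 45% in size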
[14] = target: Aromatase (Homo sapiens) (UniProt P11511); assay: qHTS assay to identify aromatase inhibitors (AID 743083); note: nearly all actives have a fitted effect of over 55% in size; note: potency is the fitted concentration of half-maximal effect
[15] = qHTS assay to identify aromatase inhibitors - cell viability counter screen (AID 743084);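 note: cells stimulated with testosterone during compound exposure; nearly all actives have a fitted effect of over 55% in size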
[16] = target: Androgen receptor (Homo sapiens) (UniProt P10275); assay: qHTS assay to identify small molecule agonists of the androgen receptor (AR) signaling pathway (AID 743036; active = well fitted activation curve with a large enough effect in the signal ratio in the repeat runs, with a control signal flat, not every such curve was filed as active; inconclusive = weak or mixed curves, or effect the other way; inactive = no such curve, though single readings can be large or run the other way; the % refers to the signal ratio; note: potency is the fitted concentration of half-maximal effect)
In short: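 Cell-based FRET reporter assay: HEK293 line with a UAS-beta-lactamase construct, compounds added in DMSO, 16 h exposure at 37C, then 2 h substrate step at room temperature and fluorescence intensity read.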

[17] = target: Androgen receptor (Homo sapiens) (UniProt P10275); assay: qHTS assay to identify small molecule agonists of the androgen receptor (AR) signaling pathway using the MDA cell line (AID 743040; note: nearly all actives have a fitted effect of over 20% in size; note: potency is the fitted concentration of half-maximal effect)
In short: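 MDA-kb2 breast carcinoma cells carrying MMTV-luciferase (responsive to AR and GR), plated 5 h then treated 16 h with compounds at 37C, 0% CO2. Read-out was ONE-Glo luminescence after 30 min at room temperature.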

[18] = target: Androgen receptor (Homo sapiens) (UniProt P10275); assay: qHTS assay to identify small molecule antagonists of the androgen receptor (AR) signaling pathway using the MDA cell line (AID 743042; note: nearly all actives have a fitted effect of over 55% in size)
In short: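 MDA-kb2 breast carcinoma cells carrying MMTV-luciferase (AR/GR responsive) were co-treated with compounds and the agonist R1881 for 16 h at 37C. Inhibition read as ONE-Glo luminescence; CellTiter-Fluor fluorescence measured in parallel for cytotoxicity.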

[19] = qHTS assay for identifying genotoxic compounds that show differential cytotoxicity against isogenic chicken DT40 cell lines with known DNA damage response pathways - Rev3 mutant cell line (AID 743014); note: nearly all actives have a fitted effect of over 55% in size; note: potency is the fitted concentration of half-maximal effect
[20] = qHTS assay for identifying genotoxic compounds that show differential cytotoxicity against isogenic chicken DT40 cell lines with known DNA damage response pathways - Rad54/Ku70 mutant cell line (AID 743015); note: nearly all actives have a fitted effect of over 60% in size; note: potency is the fitted concentration of half-maximal effect

Measured: Potency

Sequence of Aromatase (Homo sapiens) (P11511 whole entry, looked up): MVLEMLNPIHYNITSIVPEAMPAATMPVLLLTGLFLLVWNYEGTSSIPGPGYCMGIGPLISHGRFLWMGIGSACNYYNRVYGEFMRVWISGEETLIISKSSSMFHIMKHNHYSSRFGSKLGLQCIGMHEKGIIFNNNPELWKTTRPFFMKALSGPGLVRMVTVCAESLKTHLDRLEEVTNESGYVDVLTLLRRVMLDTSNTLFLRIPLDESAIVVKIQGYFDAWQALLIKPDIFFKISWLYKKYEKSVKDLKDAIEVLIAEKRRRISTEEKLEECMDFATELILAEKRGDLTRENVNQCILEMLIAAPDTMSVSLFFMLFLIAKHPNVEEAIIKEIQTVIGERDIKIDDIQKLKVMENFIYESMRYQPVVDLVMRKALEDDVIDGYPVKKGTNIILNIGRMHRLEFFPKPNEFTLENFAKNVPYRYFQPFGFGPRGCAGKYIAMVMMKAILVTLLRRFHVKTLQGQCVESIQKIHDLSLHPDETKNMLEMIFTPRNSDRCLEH
Sequence of Estrogen receptor (Homo sapiens) (P03372 whole entry, looked up): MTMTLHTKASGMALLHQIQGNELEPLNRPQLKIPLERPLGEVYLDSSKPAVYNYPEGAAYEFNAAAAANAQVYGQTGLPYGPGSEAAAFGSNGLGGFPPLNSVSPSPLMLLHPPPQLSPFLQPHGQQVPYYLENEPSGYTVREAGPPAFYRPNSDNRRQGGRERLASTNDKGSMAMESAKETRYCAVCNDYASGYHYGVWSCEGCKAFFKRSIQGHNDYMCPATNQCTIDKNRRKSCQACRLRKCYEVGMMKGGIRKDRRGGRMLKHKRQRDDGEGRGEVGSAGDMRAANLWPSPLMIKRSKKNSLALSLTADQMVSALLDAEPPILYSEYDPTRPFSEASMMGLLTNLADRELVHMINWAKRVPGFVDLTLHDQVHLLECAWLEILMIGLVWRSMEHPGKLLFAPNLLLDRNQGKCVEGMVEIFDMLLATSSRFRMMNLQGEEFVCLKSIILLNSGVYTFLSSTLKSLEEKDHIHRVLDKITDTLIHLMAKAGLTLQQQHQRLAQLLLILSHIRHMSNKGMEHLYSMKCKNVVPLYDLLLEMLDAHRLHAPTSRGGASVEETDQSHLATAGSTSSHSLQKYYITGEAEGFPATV
Sequence of Androgen receptor (Homo sapiens) (P10275 whole entry, looked up): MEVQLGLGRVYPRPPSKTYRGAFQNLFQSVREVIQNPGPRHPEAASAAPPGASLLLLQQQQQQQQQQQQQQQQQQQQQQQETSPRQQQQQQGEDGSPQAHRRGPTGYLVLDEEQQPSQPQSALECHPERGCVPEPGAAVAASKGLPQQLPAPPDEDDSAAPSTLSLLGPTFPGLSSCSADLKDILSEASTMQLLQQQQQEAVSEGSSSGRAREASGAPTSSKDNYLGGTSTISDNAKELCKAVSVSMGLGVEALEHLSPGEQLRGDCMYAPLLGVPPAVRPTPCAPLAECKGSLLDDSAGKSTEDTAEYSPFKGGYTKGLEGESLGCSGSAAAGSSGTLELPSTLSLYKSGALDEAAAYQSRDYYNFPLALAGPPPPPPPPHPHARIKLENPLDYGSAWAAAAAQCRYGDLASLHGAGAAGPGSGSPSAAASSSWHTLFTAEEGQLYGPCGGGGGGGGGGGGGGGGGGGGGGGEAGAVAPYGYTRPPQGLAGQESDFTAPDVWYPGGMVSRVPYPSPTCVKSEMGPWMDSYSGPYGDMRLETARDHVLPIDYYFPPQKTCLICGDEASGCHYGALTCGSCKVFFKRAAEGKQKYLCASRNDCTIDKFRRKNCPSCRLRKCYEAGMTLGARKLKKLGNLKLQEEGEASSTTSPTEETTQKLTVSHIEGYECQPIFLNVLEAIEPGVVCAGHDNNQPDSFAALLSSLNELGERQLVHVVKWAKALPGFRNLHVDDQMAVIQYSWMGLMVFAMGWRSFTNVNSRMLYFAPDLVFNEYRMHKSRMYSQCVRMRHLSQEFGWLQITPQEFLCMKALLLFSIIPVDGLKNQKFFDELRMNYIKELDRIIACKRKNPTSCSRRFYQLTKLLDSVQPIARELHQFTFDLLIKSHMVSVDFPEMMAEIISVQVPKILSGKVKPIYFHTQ

OCCSc1ccccc1
not listed: [16] | [17] | [18] | [19] | [20]
inactive: all other assays above

OC(CCCN1CCCCC1)(c1ccccc1)c1ccccc1
active: [2] 13.3 µM
not listed: [5] | [6] | [9] | [13] | [19] | [20]
inactive: all other assays above

N#C/C(=C1\SCC(c2ccccc2Cl)S1)n1ccnc1 (stereo not drawn)
active: [19] 26.6 µM | [20] 29.8 µM | [14] 3.35 µM
inactive: [1] | [3] | [16] | [4] | [18] | [9] | [13] | [15]

Cc1cnc(C)c(C)n1
inactive: [1] | [2] | [3] | [4] | [5] | [6] | [7] | [9] | [13] | [14] | [15]

O=C(CS)OCCOC(=O)CS
active: [19] 68.6 µM | [20] 61.1 µM
inactive: [1] | [3] | [4] | [5] | [7] | [9] | [13] | [14] | [15]

NC(=O)N(O)[C@@H]1COc2cc(OCc3ccccc3)ccc21
active: [19] 68.6 µM | [6] 61.1 µM
inactive: [1] | [3] | [4] | [5] | [8] | [9] | [10] | [13] | [14] | [15]

O=C(C(=O)c1ccccc1)c1ccccc1
inactive: [1] | [19] | [20] | [3] | [5] | [6] | [7] | [9] | [13]

CCOC(=O)C(C)Oc1ccc(Oc2nc3ccc(Cl)cc3o2)cc1 (stereo not drawn)
active: [19] 68.6 µM | [20] 61.1 µM
not listed: [2] | [5] | [8] | [10] | [11] | [12] | [16]
inactive: all other assays above

Nc1ccc(S(=O)(=O)O)cc1
active: [19] 54.8 µM | [11] 38.8 µM
not listed: [2] | [16] | [17] | [18]
inactive: all other assays above

NCC1CCCC(CN)C1 (stereo not drawn)
not listed: [2] | [8] | [10] | [11] | [12]
inactive: all other assays above

Cc1ccnc2ccccc12
not listed: [16] | [17] | [18] | [19] | [20]
inactive: all other assays above

NC(=O)Nc1ccc(Cl)c(Cl)c1
inactive: [1] | [3] | [4] | [5] | [7] | [9] | [13] | [14] | [15]
active: [19] 60.9 µM

CC(=O)Oc1ccc(C(=C2CCCCC2)c2ccc(OC(C)=O)cc2)cc1
not listed: [5] | [6] | [7] | [16] | [17] | [18] | [19]
inactive: all other assays above

CC[C@H](NC(=O)c1cc(F)ccc1NS(=O)(=O)c1cccc2cccnc12)c1ccccc1
active: [19] 57.9 µM
not listed: [2] | [6] | [8] | [12] | [16] | [17] | [18] | [20]
inactive: all other assays above

CCC(C(=O)OCCOCCN(CC)CC)c1ccccc1 (stereo not drawn)
active: [19] 10.6 µM | [20] 21.1 µM
not listed: [2] | [3] | [16] | [17] | [18]
inactive: all other assays above

CC1=C(/C=C/C(C)=C\C=C\C(C)=C\C(=O)O)C(C)(C)CCC1
inactive: [1] | [4] | [5] | [6] | [9] | [10] | [13] | [14]
active: [2] 34.4 µM | [12] 0.243 µM

CCC(C(=O)OCCN(CC)CC)c1ccccc1 (stereo not drawn)
not listed: [19] | [20]
inactive: all other assays above

CCCCC(=O)O[C@]1(C(=O)CO)CC[C@H]2[C@@H]3CCC4=CC(=O)CC[C@]4(C)[C@H]3[C@@H](O)C[C@@]21C
not listed: [2] | [8] | [10] | [12] | [16] | [17] | [18] | [20]
inactive: all other assays above

NC(=O)Nc1ccc(Cl)cc1
not listed: [2] | [9] | [16] | [17] | [18] | [20]
inactive: all other assays above

CC(=O)[C@H]1CC[C@H]2[C@@H]3C[C@H](C)C4=CC(=O)CC[C@]4(C)[C@H]3[C@@H](O)C[C@]12C
active: [2] 9.02 µM | [16] 0.0129 µM | [17] 0.0285 µM
not listed: [8] | [10] | [11] | [12] | [19] | [20]
inactive: all other assays above

CCOC(=O)/C=C/C(=O)O
not listed: [9] | [19] | [20]
inactive: all other assays above

CCCCC(CC)COC(=O)COc1ccc(Cl)cc1C (stereo not drawn)
active: [19] 68.6 µM
not listed: [2] | [16] | [17] | [18] | [20]
inactive: all other assays above

CCOC(=O)c1ccccc1C
active: [19] 61.1 µM
not listed: [2] | [3] | [16] | [17] | [18] | [20]
inactive: all other assays above

C(=C\c1ccccc1)/CN1CCN(C(c2ccccc2)c2ccccc2)CC1
inactive: [1] | [19] | [3] | [9] | [13] | [14] | [15]
active: [5] 12.7 µM

C/C=C(\C)C(=O)OCCC(C)CCC=C(C)C (stereo not drawn)
inactive: [1] | [2] | [3] | [4] | [5] | [6] | [7] | [9] | [13] | [15]

CCCCCCCC/C=C\CCCCCCCC(=O)OC(CO)CO
inactive: [1] | [2] | [3] | [4] | [6] | [7] | [9] | [13] | [14] | [15]

C=CC(=O)NCOCC(C)C
inactive: [1] | [2] | [20] | [3] | [4] | [5] | [9] | [13] | [14] | [15]

CC1C2CC(CC2C2CCCC(O)C2)C1(C)C (stereo not drawn)
active: [19] 24.3 µM
inactive: [1] | [4] | [5] | [6] | [7] | [9] | [13]

c1cc[c]([Bi]([c]2ccccc2)[c]2ccccc2)cc1
active: [2] 61.1 µM | [20] 61.1 µM | [6] 54.5 µM | [11] 21.7 µM
not listed: [4] | [5] | [16] | [17] | [18] | [19]
inactive: all other assays above

Cc1ccc(/C=N/n2c(-c3ccccc3)csc2=S)cc1
inactive: [1] | [4] | [5] | [7] | [13] | [15]
active: [2] 26.6 µM | [20] 29.8 µM | [6] 23.7 µM

CCC(C)(O)CCC=C(C)C (stereo not drawn)
not listed: [3] | [5] | [11] | [16] | [17] | [18] | [19] | [20]
inactive: all other assays above

CC(CCO)CCc1ccccc1 (stereo not drawn)
not listed: [2] | [3] | [16] | [17] | [18] | [19] | [20]
inactive: all other assays above

Cc1nccn1-c1ccc(Sc2cccc(C3(C(N)=O)CCOCC3)c2)cc1
active: [2] 0.77 µM | [19] 1.54 µM | [20] 1.37 µM | [3] 4.9 µM | [4] 15.4 µM | [5] 27.3 µM | [6] 4.86 µM | [8] 0.275 µM [inconclusive] | [12] 1.93 µM | [14] 54.5 µM
inactive: [9] | [13] | [15]

CCCCN(CCCC)C(=S)SSC(=S)N(CCCC)CCCC
inactive: [19] | [20] | [4] | [6] | [8] | [10] | [11] | [12] | [13] | [14] | [15]

Cc1ccc(S(=O)(=O)NC2CCCCC2)cc1
active: [12] 68.1 µM
inactive: [1] | [3] | [4] | [5] | [6] | [7] | [9] | [10] | [13] | [14]

Nc1nc(Cl)nc2c1ncn2[C@@H]1O[C@H](CO)[C@@H](O)[C@@H]1F
inactive: [3] | [4] | [7] | [10] | [11] | [13] | [15]
active: [2] 0.0019 µM | [19] 0.0019 µM | [20] 0.0024 µM | [5] 0.237 µM | [6] 0.133 µM | [12] 3.76 µM
